The values that follow come from PubChem BioAssay.

What is called inhibition is the relative decrease from the control value, in per cent.

Results filed as inconclusive are left out. Activity calls are given as the source filed them.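 The calls were made as follows, unless noted: active = GFP signal, as percent of the solvent control, above the screen mean plus 3 SD, about 149; inconclusive = no reading because the compound's own fluorescence upset strain identification; inactive = the rest.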

Experiment [1] in a line: yeast TOR pathway RPL19A-GFP modulators, primary screen, cell-based, S. cerevisiae, multiplex flow cytometry (AID 1862; in the data active = percent of DMSO control GFP below about 86%;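 also: lower values mimic rapamycin by blocking the RPL19A rise seen in DMSO cells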). The conditions noted are these: S. cerevisiae RPL19A-GFP strain, flow cytometry fluorescence, 3 h; at 10 µM; stronger effect = lower value.
Experiment [2] is described as follows: modulators of MEP2-GFP levels in yeast, primary screen, S. cerevisiae, multiplex flow cytometry (AID 1867;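 active = GFP response, as percent of the DMSO control, above the screen-wide mean plus 3 SD, about 139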;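 also: median GFP channel fluorescence of barcode-gated MEP2-GFP cells measured by flow cytometry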). The conditions noted are these: S. cerevisiae MEP2-GFP strain, 3 h, at 10 µM, stronger effect = higher value, 100% means same as DMSO wells. (In general: A flow cytometer gives signals particle by particle.)
Experiment [3] in a line: modulators of CIT2-GFP expression in yeast, primary screen, S. cerevisiae, GFP fusion, multiplex flow cytometry (AID 1870;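 active = percent response above a set limit, the screen-wide mean plus 3 SD, cut at about 130% in these data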;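 also: barcoded CIT2-GFP strain pooled with four other GFP strains with rapamycin as positive control; median GFP fluorescence per well over plate mean of DMSO wells so 100% = DMSO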). The conditions noted are these: 3 h, at 10 µM, stronger effect = higher value.
Experiment [4] can be described thus: modulators of LAP4-GFP expression in yeast, primary screen, S. cerevisiae, multiplex flow cytometry (AID 1873). The conditions noted are these: 3 h, at 10 µM, stronger effect = higher value.
Experiment [5] can be described thus: modulators of AGP1-GFP expression in yeast TOR pathway, primary screen, cell-based, multiplex flow cytometry, S. cerevisiae (AID 1887;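 active = GFP signal above the screen-wide mean plus 3 SD, that is over about 124.5% of the solvent control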;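 also: AGP1-GFP fusion strain of S. cerevisiae within a five-strain barcoded multiplex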). The conditions noted are these: 3 h, at 10 µM, stronger effect = higher value.
A short description of experiment [6]: inhibitors of CD8+ T cell-vesicle binding, pilot screen, LFA-1/ICAM-1 modulator project, MLPCN validation set, flow cytometry (AID 2523;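 active = response below a set limit, under 55% cells CD8-positive and vesicle-bound, and CD8 cells' 90th-percentile brightness under 279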;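 as to vesicle binding response: mean PE anti-B7-1 fluorescence of CD8+ cells relative to row control; 100% = QL9-loaded vesicles with DMSO vehicle in the same plate row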). The conditions noted are these: 2C mouse CD8+ T cells, at 7 µM, stronger effect = lower value; double positive events: measured here: CD8+/vesicle+ event percentage.
Experiment [7] addresses Integrin beta-1 (Homo sapiens) + Integrin alpha-4 (Homo sapiens) (UniProt P13612+P05556). The experiment can be described thus: inhibition of HUTS-21 binding to VLA-4, pilot screen, VLA-4 allosteric modulator project, U937 cells, HUTS-21 mAb, flow cytometry, validation set (AID 2674;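 active = inhibition above 50%, about 3 SD of the validation set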;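 also: antibody binding induced by the VLA-4 ligand LDV present at three times its Kd; 0% = LDV ligand with antibody and no compound and 100% = antibody without LDV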). The conditions noted are these: HUTS-21 LIBS mAb binding, at 6.7 µM, stronger effect = higher value, binding induced by LDV ligand.

Experiment [8] can be described thus: superoxide lowering in aged yeast cells, pilot screen, validation compound set (AID 2706;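 active = superoxide response below 65% of plate, a cut near 3 SD across the whole screen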;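 also: yeast exposed to compound for one week at 30 degrees C before staining; 100% = mean of all compound wells on the same plate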). The conditions noted are these: S. cerevisiae aging, superoxide DHE fluorescence; at 10 µM, stronger effect = lower value.
The target in experiment [9] is Beta-adrenergic receptor kinase 1 (Homo sapiens) (UniProt P25098). Nature of the experiment: GRK2 binders displacing RNA aptamer, biochemical, validation, human GRK2, bead flow cytometry (AID 488806;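 active = aptamer binding inhibition above 30%, about 3 SD of noise from non-fluorescent compounds; inactive = inhibition at or below 30%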). The conditions noted are these: bead-bound GRK2, FAM-aptamer displacement, at 10 µM, stronger effect = higher value.
Sequence of Beta-adrenergic receptor kinase 1 (Homo sapiens) (P25098 whole entry, looked up): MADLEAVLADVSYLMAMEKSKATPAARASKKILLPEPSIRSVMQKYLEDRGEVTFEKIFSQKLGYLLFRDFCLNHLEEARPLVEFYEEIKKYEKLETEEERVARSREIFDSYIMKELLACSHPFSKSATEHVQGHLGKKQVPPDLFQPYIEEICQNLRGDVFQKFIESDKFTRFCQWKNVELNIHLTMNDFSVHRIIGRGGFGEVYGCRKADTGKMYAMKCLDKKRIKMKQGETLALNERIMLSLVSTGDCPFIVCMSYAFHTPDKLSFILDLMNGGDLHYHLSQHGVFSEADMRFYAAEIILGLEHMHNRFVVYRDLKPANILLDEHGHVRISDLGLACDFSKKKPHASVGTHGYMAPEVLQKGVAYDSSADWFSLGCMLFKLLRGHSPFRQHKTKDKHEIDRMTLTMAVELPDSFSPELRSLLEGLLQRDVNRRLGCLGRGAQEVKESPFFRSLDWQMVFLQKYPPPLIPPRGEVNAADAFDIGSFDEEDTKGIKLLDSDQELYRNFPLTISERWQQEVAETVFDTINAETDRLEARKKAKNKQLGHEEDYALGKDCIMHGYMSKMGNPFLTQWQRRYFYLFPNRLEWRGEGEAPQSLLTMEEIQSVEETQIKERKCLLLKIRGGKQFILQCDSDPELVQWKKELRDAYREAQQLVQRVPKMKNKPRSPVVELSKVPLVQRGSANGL
Experiment [10] deals with AP-2 complex subunit beta (Homo sapiens) (UniProt P63010). Nature of the experiment: inhibitors of arrestin peptide binding to AP2, pilot screen, biochemical, validation set, GST-AP2 beads, flow cytometry (AID 504541;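 active = inhibition above 54%, about 3 SD of non-fluorescent compounds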;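 also: AP2 carries R879A mutation and is captured from E. coli lysate; bead-bound FITC arrestin peptide fluorescence measuring arrestin peptide binding to AP2; 0% = DMSO wells and 100% = excess unlabeled arrestin peptide control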). The conditions noted are these: FITC arrestin peptide, at 10 µM, stronger effect = higher value, AP2 beta2 appendage fragment, R879A mutant.
Sequence of AP-2 complex subunit beta (Homo sapiens) (P63010 whole entry, looked up, the tested form may be a part, one chain of several): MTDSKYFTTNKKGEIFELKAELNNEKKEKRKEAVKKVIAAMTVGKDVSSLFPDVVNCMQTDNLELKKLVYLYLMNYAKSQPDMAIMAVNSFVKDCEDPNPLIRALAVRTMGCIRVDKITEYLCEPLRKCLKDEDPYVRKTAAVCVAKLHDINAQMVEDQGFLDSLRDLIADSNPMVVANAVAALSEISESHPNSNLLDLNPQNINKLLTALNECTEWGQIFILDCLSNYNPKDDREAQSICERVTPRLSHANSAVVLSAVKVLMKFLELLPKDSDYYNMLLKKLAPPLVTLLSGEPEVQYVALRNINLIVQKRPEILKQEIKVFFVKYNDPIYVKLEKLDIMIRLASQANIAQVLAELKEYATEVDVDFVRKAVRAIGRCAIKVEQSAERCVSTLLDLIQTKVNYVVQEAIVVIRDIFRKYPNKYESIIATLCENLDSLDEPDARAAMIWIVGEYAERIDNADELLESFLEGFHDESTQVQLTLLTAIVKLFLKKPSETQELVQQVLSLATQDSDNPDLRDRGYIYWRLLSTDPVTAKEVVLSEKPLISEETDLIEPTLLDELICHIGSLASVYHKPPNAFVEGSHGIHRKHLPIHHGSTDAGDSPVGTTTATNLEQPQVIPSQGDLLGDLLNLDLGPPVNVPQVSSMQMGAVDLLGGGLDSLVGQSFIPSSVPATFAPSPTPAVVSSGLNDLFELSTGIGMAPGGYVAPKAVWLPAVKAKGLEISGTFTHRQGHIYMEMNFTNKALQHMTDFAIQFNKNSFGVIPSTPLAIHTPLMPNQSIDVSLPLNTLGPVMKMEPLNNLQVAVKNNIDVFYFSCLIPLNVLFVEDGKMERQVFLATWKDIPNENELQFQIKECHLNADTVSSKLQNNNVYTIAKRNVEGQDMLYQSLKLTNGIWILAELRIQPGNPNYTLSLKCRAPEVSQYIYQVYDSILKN
Experiment [11] in a line: yeast V-ATPase proton transport modulators, S. cerevisiae, pHLuorin, HTS validation (AID 504600; in the data active = response above about 15%;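 also: plate controls were DMSO for no effect and reference compound for full effect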). The conditions noted are these: S. cerevisiae pHLuorin cytosolic pH, at 10 µM, stronger effect = higher value.
Experiment [12] concerns anti-desmoglein-3 scFv antibody binding to human DSG3. Nature of the experiment: inhibitors of anti-DSG3 scFv binding to DSG3, pilot screen, biochemical, validation compound set, bead-based, flow cytometry (AID 588368;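 active = binding below the plate cutoff, the plate median minus 3 SD, with a reading above zero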;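 also: signal is the median channel fluorescence of bead-bound GFP antibody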). The conditions noted are these: Protein G beads, DSG3-Fc, scFv-GFP binding, at 10 µM, stronger effect = lower value.
Experiment [13] can be described thus: inhibitors of fungal efflux pumps CDR1, CDR2, MDR1, pilot screen, validation compound set, multiplex, phenotypic (AID 588506;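 active = efflux inhibition above 0.42, the validation set average plus 4 SD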;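 also: Nile Red retained in cells so higher fluorescence means more efflux inhibition; 0 = negative control wells and 1 = enniatin B 25 µM full block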). The conditions noted are these: S. cerevisiae pump-expressing triplex, Nile Red efflux flow cytometry; at 10 µM; stronger effect = higher value; the pumps come from Candida albicans.
For experiment [14], the target named is ATP-binding cassette sub-family B member 6 (Homo sapiens) (UniProt Q9NP58). Nature of the experiment: ABCB6 transporter inhibitors, pilot screen, K562-ABCB6 cells, flow cytometry, validation set (AID 588550;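 active = inhibition above the screen-wide mean plus 3 SD, about 51%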;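 also: 0% = DMSO wells and 100% = benzethonium chloride 70 µM positive control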). The conditions noted are these: K562-ABCB6 porphyrin accumulation, 1 h, at 10 µM, stronger effect = higher value.
Sequence of ATP-binding cassette sub-family B member 6 (Homo sapiens) (Q9NP58 whole entry, looked up): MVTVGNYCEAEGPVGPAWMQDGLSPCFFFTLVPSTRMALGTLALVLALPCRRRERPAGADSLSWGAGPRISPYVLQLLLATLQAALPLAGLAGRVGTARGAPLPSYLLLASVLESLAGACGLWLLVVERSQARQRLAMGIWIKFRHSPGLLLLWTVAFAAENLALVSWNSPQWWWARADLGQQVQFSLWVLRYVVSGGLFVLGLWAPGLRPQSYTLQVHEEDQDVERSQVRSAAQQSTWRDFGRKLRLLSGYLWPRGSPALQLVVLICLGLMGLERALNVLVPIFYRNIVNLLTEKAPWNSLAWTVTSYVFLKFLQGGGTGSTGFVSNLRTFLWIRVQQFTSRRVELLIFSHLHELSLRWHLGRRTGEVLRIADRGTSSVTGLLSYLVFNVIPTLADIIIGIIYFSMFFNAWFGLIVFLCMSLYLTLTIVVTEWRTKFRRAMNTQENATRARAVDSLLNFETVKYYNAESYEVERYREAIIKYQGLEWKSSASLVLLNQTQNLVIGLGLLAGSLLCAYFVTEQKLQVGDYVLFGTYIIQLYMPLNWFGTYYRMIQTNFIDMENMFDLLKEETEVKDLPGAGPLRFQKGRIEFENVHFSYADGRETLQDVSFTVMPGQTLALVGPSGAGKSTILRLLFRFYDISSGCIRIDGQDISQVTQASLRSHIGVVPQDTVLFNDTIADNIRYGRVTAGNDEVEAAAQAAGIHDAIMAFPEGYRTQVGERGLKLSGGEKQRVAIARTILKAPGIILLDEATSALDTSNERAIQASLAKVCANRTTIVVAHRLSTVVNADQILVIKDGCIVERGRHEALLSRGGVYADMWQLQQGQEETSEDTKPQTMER
A short description of experiment [15]: promoters of myeloid differentiation in arrested cells, primary screen, cell-based, GFP/MAC1 double positive, flow cytometry, validation set (AID 588685;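 active = differentiation response of at least 50%, scaled between solvent and reference control, from cells with both markers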;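 also: compound exposure lasts four days before antibody staining and flow analysis; 0% = DMSO wells and 100% = 5 µM fulvestrant positive control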). The conditions noted are these: ER-HoxA9 marrow cells, stronger effect = higher value, normalized: vehicle 0, fulvestrant 100.

Sequence of Integrin beta-1 (Homo sapiens) + Integrin alpha-4 (Homo sapiens) (P05556 whole entry, looked up): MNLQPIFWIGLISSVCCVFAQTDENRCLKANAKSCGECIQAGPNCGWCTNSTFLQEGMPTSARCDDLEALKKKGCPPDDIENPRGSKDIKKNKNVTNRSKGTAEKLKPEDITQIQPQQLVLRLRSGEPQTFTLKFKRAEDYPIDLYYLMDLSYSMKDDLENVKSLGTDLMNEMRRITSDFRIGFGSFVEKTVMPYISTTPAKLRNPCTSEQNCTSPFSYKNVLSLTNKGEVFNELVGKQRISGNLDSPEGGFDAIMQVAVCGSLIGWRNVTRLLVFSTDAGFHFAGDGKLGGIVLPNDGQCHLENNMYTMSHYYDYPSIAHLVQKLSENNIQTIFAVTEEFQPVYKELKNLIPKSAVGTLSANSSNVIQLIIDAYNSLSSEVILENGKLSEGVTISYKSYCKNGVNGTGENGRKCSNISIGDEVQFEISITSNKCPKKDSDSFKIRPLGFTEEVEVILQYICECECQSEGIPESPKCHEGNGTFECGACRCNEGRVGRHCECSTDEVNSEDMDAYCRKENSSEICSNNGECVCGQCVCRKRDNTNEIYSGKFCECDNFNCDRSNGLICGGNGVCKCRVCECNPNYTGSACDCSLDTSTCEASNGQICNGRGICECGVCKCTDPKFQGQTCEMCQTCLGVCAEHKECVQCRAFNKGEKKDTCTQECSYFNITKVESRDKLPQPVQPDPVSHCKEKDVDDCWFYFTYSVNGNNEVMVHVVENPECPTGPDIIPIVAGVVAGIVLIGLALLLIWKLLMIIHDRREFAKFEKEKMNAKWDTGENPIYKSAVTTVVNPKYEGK
Sequence of Integrin beta-1 (Homo sapiens) + Integrin alpha-4 (Homo sapiens) (P13612 whole entry, looked up): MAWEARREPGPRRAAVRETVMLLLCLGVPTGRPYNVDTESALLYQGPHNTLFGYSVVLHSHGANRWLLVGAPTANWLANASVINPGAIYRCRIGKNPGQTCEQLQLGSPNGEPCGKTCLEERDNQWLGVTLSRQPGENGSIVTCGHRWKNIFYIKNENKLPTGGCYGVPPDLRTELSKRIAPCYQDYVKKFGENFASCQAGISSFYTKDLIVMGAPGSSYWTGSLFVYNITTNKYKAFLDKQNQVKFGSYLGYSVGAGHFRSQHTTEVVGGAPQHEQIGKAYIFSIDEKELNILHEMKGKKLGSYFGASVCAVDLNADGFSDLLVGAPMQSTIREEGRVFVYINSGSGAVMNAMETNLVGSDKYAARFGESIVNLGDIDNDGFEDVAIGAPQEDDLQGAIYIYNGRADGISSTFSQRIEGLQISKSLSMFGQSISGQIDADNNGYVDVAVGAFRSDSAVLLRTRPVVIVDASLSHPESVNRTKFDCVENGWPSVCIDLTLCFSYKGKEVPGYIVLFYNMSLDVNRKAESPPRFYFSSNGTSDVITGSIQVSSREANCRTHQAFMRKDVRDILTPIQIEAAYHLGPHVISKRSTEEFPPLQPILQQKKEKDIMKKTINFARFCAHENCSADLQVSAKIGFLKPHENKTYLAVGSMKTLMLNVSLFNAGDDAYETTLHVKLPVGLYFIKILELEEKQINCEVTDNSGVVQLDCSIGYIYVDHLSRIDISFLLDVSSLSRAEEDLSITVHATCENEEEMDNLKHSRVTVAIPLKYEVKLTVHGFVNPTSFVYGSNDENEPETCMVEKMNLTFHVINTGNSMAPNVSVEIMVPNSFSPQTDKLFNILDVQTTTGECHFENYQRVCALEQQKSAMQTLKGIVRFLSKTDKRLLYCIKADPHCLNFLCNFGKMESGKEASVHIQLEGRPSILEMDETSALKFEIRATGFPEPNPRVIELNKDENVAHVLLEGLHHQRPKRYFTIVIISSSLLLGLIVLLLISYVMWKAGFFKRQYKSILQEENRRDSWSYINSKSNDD

In the case of `O=c1c(-c2ccc3c(c2)OCCO3)coc2cc(OC3OC(CO)C(O)C(O)C3O)ccc12` (stereo not given), the percent of DMSO control GFP in [1] was 103% (inactive). Also, the results for the GFP response vs DMSO in experiment [2] and in experiment [4] were 101% (inactive) and 90.3% (inactive), respectively. Besides, the percent response of DMSO control in experiment [3] is 106% (inactive). Further, the GFP response, % of DMSO in experiment [5] was 103% (inactive). This compound also yielded a double positive events in [6] of 63.1%. Besides, the vesicle binding response in experiment [6] was 127% (inactive). Further, the inhibition in experiment [7] was 1.62% (inactive); in experiment [10] it was -2.44% (inactive); in experiment [14], 8% (inactive). Moreover, the superoxide response (% of plate) in experiment [8] is 93.4% (inactive). Also, the aptamer binding inhibition in experiment [9] was 6% (inactive). For the same compound, the response in [11] was -2.72% (inactive). The binding (% of control) in [12] was 102% (inactive). In experiment [13], the efflux inhibition (fraction of control) is -0.28 (inactive). Also, the differentiation response in [15] is -14.7% (inactive).

For the compound `Cn1c2c(c(=O)[nH]c1=O)C(c1ccc(O)cc1)C1=C(N2)c2ccccc2C1=O` (stereo not given), in experiment [1], the percent of DMSO control GFP is 99% (inactive). Further, the GFP response vs DMSO was 97.9% (inactive) in [2] and 87.3% (inactive) in [4]. Further, the percent response of DMSO control in [3] is 101% (inactive). In addition, the GFP response, % of DMSO in experiment [5] was 94.6% (inactive). In experiment [6], this compound had a double positive events of 62.7%. The vesicle binding response in [6] was 228% (inactive). The values for the inhibition in experiment [7], in experiment [10] and in experiment [14] were -3.04% (inactive), 8.12% (inactive) and 9% (inactive), respectively. Also, the superoxide response (% of plate) in experiment [8] was 92.2% (inactive). Moreover, in experiment [9], the aptamer binding inhibition is -2% (inactive). The response in experiment [11] was -0.45% (inactive). Besides, in [12], the binding (% of control) was 96.9% (inactive). Also, the efflux inhibition (fraction of control) in [13] was -0.01 (inactive). In addition, the differentiation response in experiment [15] is 11.1% (inactive).

Take `CC(C)C[C@H](NC(=O)[C@@H]1Cc2ccccc2CN1C(=O)OC(C)(C)C)C(=O)NCC1CCC(C(=O)O)CC1` (stereo not given in full): in [1], the percent of DMSO control GFP is 99.3% (inactive). The GFP response vs DMSO in experiment [2] is 95.9% (inactive); in [4], 92.3% (inactive). Moreover, the percent response of DMSO control in [3] is 105% (inactive). Also, in experiment [5], the GFP response, % of DMSO was 99.9% (inactive). The double positive events in experiment [6] was 59.9%. The vesicle binding response in experiment [6] is 257% (inactive). In addition, the inhibition in experiment [7] is 1.62% (inactive); in experiment [10] it was -3.49% (inactive); in [14], 7% (inactive). In [8], the superoxide response (% of plate) was 93.6% (inactive). Also, the aptamer binding inhibition in [9] was 3% (inactive). In addition, in experiment [11], the response was -10.3% (inactive). In experiment [12], the binding (% of control) is 101% (inactive). The efflux inhibition (fraction of control) in [13] was -0.12 (inactive). The differentiation response in experiment [15] is -27.6% (inactive).

As to `COc1ccc(C2NC(=O)c3ccccc3N2)cc1OC` (stereo not given), the percent of DMSO control GFP in experiment [1] is 98.8% (inactive). Further, the GFP response vs DMSO in experiment [2] is 99.9% (inactive); in [4], 94.3% (inactive). Also, the percent response of DMSO control in [3] was 96.9% (inactive). Besides, in [5], the GFP response, % of DMSO was 92.2% (inactive). The double positive events in [6] came to 64.4%. Besides, in experiment [6], the vesicle binding response was 117% (inactive). Moreover, the inhibition in [7] was 10.9% (inactive); in experiment [10] it was 3.03% (inactive); in experiment [14] it was 11% (inactive). Further, the superoxide response (% of plate) in experiment [8] is 108% (inactive). For the same compound, the aptamer binding inhibition in [9] was 5% (inactive). For the same compound, in experiment [11], the response was 1.73% (inactive). Besides, in experiment [12], the binding (% of control) was 95.1% (inactive). In experiment [13], the efflux inhibition (fraction of control) was 0.06 (inactive). The differentiation response in [15] is -3.43% (inactive).

As for `NCCOc1ccccc1OCCN`, the percent of DMSO control GFP in [1] is 102% (inactive). Besides, the figures for the GFP response vs DMSO in [2] and in experiment [4] were 93.8% (inactive) and 90.3% (inactive), respectively. Further, the percent response of DMSO control in experiment [3] was 102% (inactive). Further, the GFP response, % of DMSO in experiment [5] is 99.9% (inactive). This compound also came in with a double positive events in experiment [6] of 59.5%. Besides, in experiment [6], the vesicle binding response is 208% (inactive). Further, the values for the inhibition in experiment [7], in experiment [10] and in experiment [14] were -6.77% (inactive), -11.9% (inactive) and 11% (inactive), respectively. The superoxide response (% of plate) in experiment [8] was 91.8% (inactive). For the same compound, the aptamer binding inhibition in experiment [9] was -6% (inactive). Further, the response in experiment [11] was -1.26% (inactive). Besides, the binding (% of control) in experiment [12] was 109% (inactive). For the same compound, the efflux inhibition (fraction of control) in experiment [13] was -0.2 (inactive). For the same compound, the differentiation response in experiment [15] was -26% (inactive).
